Records with an inconclusive call do not appear. The source made the active and inactive calls. Calls follow the shape of the dose curve; as a rule, active = well fitted curve in the direction sought with a large enough effect; inconclusive = small, poorly fitted or top-dose-only effect, or another doubt; inactive = no such curve, though single readings can be large or run the other way.

The test can be described thus: Viability counterscreen for agonist of constitutive androstane receptor (CAR) against the NCATS DSHEA and TCM libraries (AID 1794838). Also: 0% is about no effect. Particulars: HepG2 cell viability counterscreen, CAR agonist assay; series mostly up to 40 µM; activity change, negative = cytotoxicity: at the top concentration. The source says:
Assay Development and Screening Technology Laboratory (ADST)
National Center for Advancing Translational Sciences (NCATS), Rockville, MD
National Institute of Health (NIH), Bethesda, Maryland
Dietary Supplements and Natural Products have minor oversight of their safety and efficacy. We assembled a collection of Dietary Supplements and Natural Products (DSNP) as well as Traditional Chinese Medicinal (TCM) Plant extracts, which were screened against an in vitro panel of assays, including a liver cytochrome p450 enzyme panel, CAR/PXR signaling pathways, and P-gp transporter assays, to assess their activity. This pipeline facilitated the interrogation of Natural Product-Drug Interaction (NaPDI) through prominent metabolizing pathways. In addition, we compared the activity profiles of the DSNP/TCM substances with those of an approved drug collection. Many of the approved drugs have well-annotated mechanisms of action (MOA) while the MOAs for most of the DSNP and TCM samples remain unknown. Based on the premise that compounds with similar activity profiles tend to share similar targets or MOA, we clustered the library activity profiles to identify overlap with the NCATS Pharmaceutical Collection to predict the MOAs of the DSNP/TCM substances. Overall, we highlight four significant bioactivity profiles (measured by p-values) as examples of this prediction.
To this end, we profiled both collections for potential CAR and/or PXR activity, employing a previously published 1536-well qHTS assay.
PROTOCOL TABLE (as described by Inglese J, Shamu CE and Guy RK. 2007)
SEQUENCE No. (e.g., 1, 2, 3, etc.); […] (e.g., Cells, Incubation, Reagent, etc.); VALUE; DESCRIPTION.
1; Cells; 4 uL; 1536-well white Greiner assay plate.
2; Incubation; 5 hours; 37C, 95% humidity, 5% CO2.
3; Compounds; 23 nL; Kalypsis pin tool (Wako USA) equipped with 1536-well pin head to transfer to the assay plates.
4; Reagent; 1 uL; 0.75 uM PK11195 (final concentration).
5; Incubation; 24 hours; 37C, 5% CO2.
6; Detection Reagent 1; 1 uL; CellTiter-Fluor (Promega).
7; Incubation; 1 hour; 37C, 5% CO2.
8; Detector 1; Fluorescence intensity; ViewLux plate reader (excitation 405 nm, emission 540 nm).
9; Detection Reagent 2; 4 uL; ONE-Glo Luciferase reagent (Promega).
10; Incubation; 30 min; room temperature.
11; Detector 2; Luminescence intensity; ViewLux.
NOTES (numbers refer to Sequence numbers above)
1. 4 uL of HepG2-CYP2B6-hCAR cells at 6.25 x 10^5 cells/mL (2,500 cells/well) were dispensed using a Multidrop Combi dispenser in tissue culture-treated 1536-well white assay plates (Greiner Bio-One) in the same culture media, without geneticin and blasticidin included.
2. Plates were incubated for 5 hours at 37C, 95% humidity, and 5% CO2 to allow for cell attachment.
3. Compounds (final concentrations of most substances ranged from 15.6 nM to 31.9 uM), positive control (for agonist mode: 6-(4-Chlorophenyl)imidazo[2,1-b][1,3]thiazole-5-carbaldehyde O-(3,4-dichlorobenzyl)oxime (CITCO) with a final concentration range 2.8 nM to 92 uM were transferred (23 nL) via pintool (Wako Automation).
4. After compound transfer, plates were dispensed with 1 uL of the known hCAR antagonist PK11195 (final concentration of 0.75 uM) in the agonist mode using a BioRAPTR FRDTM.
6. 1 uL of CellTiter-Fluor (Promega, Madison, Wisconsin) was added using a BioRAPTR FRDTM.
8. Fluorescence intensity (Ex/Em = 405 nm/540 nm) is obtained using the ViewLux plate reader to determine cell viability.
9. 4 uL of ONE-Glo Luciferase reagent (Promega) was added to each well using the BioRAPTR FRDTM,
10. Luminescence intensity is read using the ViewLux detector.
Inglese J, Shamu CE and Guy RK, Reporting data from high throughput screening of small molecule libraries, Nature Chemical Biology, 2007, 3(8): 438-441. doi.org/10.1038/nchembio0807-438.
(In general: The purpose of a counterscreen is to sort out artefacts and off-target activity.)
Take `CCCCCCCCCCCCCCCCCCCC(=O)O`: the “activity change, negative = cytotoxicity” value was 7.13% [at 40 µM] (inactive).

`N#CC(O[C@@H]1O[C@H](CO[C@@H]2O[C@H](CO)[C@@H](O)[C@H](O)[C@H]2O)[C@@H](O)[C@H](O)[C@H]1O)c1ccccc1` (stereo partly drawn): the “activity change, negative = cytotoxicity” value was 17.3% [at 40 µM] (inactive).

In the case of `COc1cc2c(cc1O)CC1NCCc3cc(OC)c(OC)c-2c31` (stereo not drawn), the “activity change, negative = cytotoxicity” value is -16.3% (inactive).

Regarding `COc1cc2c(cc1O)C[C@H]1c3c(cc(OC)c(O)c3-2)CCN1C`, the “activity change, negative = cytotoxicity” value is -168% (inactive).

Take `COC1=C[C@@]23CCN(C)[C@H](Cc4ccc(OC)c(O)c42)C3=CC1=O`: the “activity change, negative = cytotoxicity” value was 12.7% [at 40 µM] (inactive).

On to `COc1ccc2c(c1O)-c1c(OC)c(OC)cc3c1[C@H](C2)N(C)CC3`, for which the “activity change, negative = cytotoxicity” value was 12.7% [at 40 µM] (inactive).

As to `C=C[C@H]1CN2CCc3c([nH]c4ccccc34)[C@H]2C[C@@H]1/C(=C\OC)C(=O)OC`, the “activity change, negative = cytotoxicity” value is -37.6% (inactive).

As for `CC[C@@H]1CN2CC[C@]3(C(=O)Nc4ccccc43)[C@@H]2C[C@@H]1/C(=C\OC)C(=O)OC`, the “activity change, negative = cytotoxicity” value is -34.9% (inactive).

As to `COC(=O)C1=CO[C@@H](C)[C@@H]2CN3CC[C@@]4(C(=O)Nc5ccccc54)[C@@H]3CC12` (stereo partly drawn), the “activity change, negative = cytotoxicity” value is 4.23% (inactive).

With `C=C[C@H]1CN2CC[C@@]3(C(=O)Nc4ccccc43)[C@@H]2C[C@@H]1/C(=C\OC)C(=O)OC`, the “activity change, negative = cytotoxicity” value was -46.3% (inactive).

Take `C=CCc1ccc2c(c1)OCO2`: the “activity change, negative = cytotoxicity” value was -0.999% [at 40 µM] (inactive).

With `C=C(C)[C@@H]1CCC(C)=C[C@H]1c1c(O)cc(CCCCC)cc1O`, the “activity change, negative = cytotoxicity” value is -34.7% [at 40 µM] (inactive).

As to `COc1cc2c(cc1O)CC1c3c(cc(O)c(OC)c3-2)CCN1C` (stereo not drawn), the “activity change, negative = cytotoxicity” value is -0.35% (inactive).

The values above are taken from PubChem BioAssay (NCATS).
